Test results: PubChem BioAssay
Active and inactive are the calls of the source.

What was measured:
[1] = E. coli DRC41 culture turbidity changes, primary screen, E. coli filamentation inducer project, strain DRC41, OD650, 48 h (AID 1152);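 further: E. coli MC1000 strain DRC41 lacking acrAB efflux pump and sulA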; settings: E. coli DRC41 (acrAB sulA), higher = more signal, called active from +8 up or from −8 down
[2] = small-molecule binders of probe aLefty1, primary screen, biochemical, small-molecule microarray, 635/667 nm fluorescence (AID 1153); settings: higher = more signal;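 further: score merges spot fluorescence with signal-to-noise ratio from the scanned slide images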
[3] = PSAC antagonists in infected red cells, primary screen, cell-based, P. falciparum Indochina, OD700, 1 h (AID 1154); settings: P. falciparum Indochina infected RBC osmotic lysis, higher = more signal, called active from +8 up or from −8 down
[4] = PSAC antagonists in infected red cells, primary screen, cell-based, P. falciparum Indochina, OD700, 2 h (AID 1155);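 further: lysis reports solute entry through the parasite surface anion channel PSAC; channel blockers reduce lysis of infected cells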; settings: P. falciparum Indochina infected erythrocytes, osmotic lysis OD700; higher = more signal, called active from +8 up or from −8 down
[5] = osmotic lysis modulators in infected erythrocytes, primary screen, PSAC antagonist project, cell-based, P. falciparum Indochina, OD700, 3 h (AID 1156); settings: higher = more signal, called active from +8 up or from −8 down
[6] = PSAC antagonists in infected red cells, primary screen, cell-based, P. falciparum Indochina, OD700, 18 h (AID 1157); settings: P. falciparum Indochina infected erythrocytes, osmotic lysis OD700, 18 h; higher = more signal, called active from +8 up or from −8 down
[7] = modulators of S6 phosphorylation in cells, primary screen, cell-based, A549, cytoblot, luminescence, serum-stimulated (AID 1158); settings: A549 phospho-S6 cytoblot, 5 h, higher = more signal;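 further: serum-stimulated A549 lung adenocarcinoma cells; signal is phosphorylated S6 detected by cytoblot immunostaining with HRP secondary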
[8] = molecular target: NADPH oxidase 2 (Homo sapiens) (UniProt P04839); assay: NOX2-dependent H2O2 signal modulators, primary screen, NOX inhibitor project, cell-based, HEK293-NOX2, PMA-stimulated, Amplex Red fluorescence (AID 1159); settings: 45 min, higher = more signal, called active from +8 up or from −8 down; further: test concentration not given here
[9] = molecular target: NADPH oxidase 4 (Homo sapiens) (UniProt Q9NPH5); assay: NOX4-dependent H2O2 signal modulators, primary screen, NOX inhibitor project, cell-based, HEK293-NOX4, tetracycline-induced, Amplex Red fluorescence (AID 1160); settings: 45 min, higher = more signal, called active from +8 up or from −8 down
[10] = molecular target: NADPH oxidase 5 (Homo sapiens) (UniProt Q96PH1); assay: NOX5-dependent H2O2 signal modulators, primary screen, NOX inhibitor project, cell-based, HEK293-NOX5, Amplex Red fluorescence (AID 1161); settings: HEK293-NOX5, ionomycin, 45 min, higher = more signal
[11] = A549 cell viability effects, profiling panel, calcein-AM fluorescence, 48 h, basal (AID 1162); settings: higher = more signal; further: test concentration not given here
[12] = adipocyte viability effects, profiling panel, cell-based, 3T3-L1 adipocytes, calcein-AM fluorescence, 48 h, basal (AID 1163); settings: 3T3-L1 adipocytes viability, higher = more signal; further: test concentration not given here
[13] = HepG2 cell viability effects, profiling panel, calcein-AM fluorescence, 48 h, basal (AID 1164); settings: higher = more signal; further: test concentration not given here
[14] = MM1S cell viability effects, profiling panel, calcein-AM fluorescence, 48 h, basal (AID 1165); settings: higher = more signal;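 further: viability of MM1S multiple myeloma cells under basal unstimulated conditions; test concentration not given here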
[15] = basal RPMI8226 viability, no added stimulus, profiling panel, cell-based, calcein-AM fluorescence, 48 h, PK04 Diversity Set (AID 1166); settings: RPMI8226 myeloma viability, higher = more signal;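 further: cells grown under basal conditions without added stimulus; test concentration not given here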
[16] = basal HepG2 mitochondrial membrane potential changes, profiling panel, cell-based, JC-1 fluorescence, 24 h, 100 nL compound (AID 1167); settings: higher = more signal; further: test concentration not given here
[17] = basal 3T3-L1 adipocyte mitochondrial potential changes, profiling panel, cell-based, JC-1 fluorescence, 3T3-L1 adipocytes, 24 h, 100 nL compound (AID 1168); settings: JC-1 mitochondrial fluorescence, higher = more signal, called active from +8 up or from −8 down; further: test concentration not given here
[18] = basal RPMI8226 mitochondrial membrane potential changes, profiling panel, cell-based, JC-1 fluorescence, 24 h, 100 nL compound (AID 1169); settings: RPMI8226 myeloma, JC-1 mitochondrial potential fluorescence, higher = more signal; further: test concentration not given here
[19] = basal MM1S mitochondrial membrane potential changes, profiling panel, cell-based, JC-1 fluorescence, 24 h, 100 nL compound (AID 1170); settings: higher = more signal; further: test concentration not given here
[20] = A549 lung cancer cell viability effects, profiling panel, resazurin fluorescence, 24 h, PK04 Diversity Set (AID 1171); settings: higher = more signal, called active from +8 up or from −8 down; further: test concentration not given here

NADPH oxidase 4 (Homo sapiens), sequence (Q9NPH5 whole entry, looked up): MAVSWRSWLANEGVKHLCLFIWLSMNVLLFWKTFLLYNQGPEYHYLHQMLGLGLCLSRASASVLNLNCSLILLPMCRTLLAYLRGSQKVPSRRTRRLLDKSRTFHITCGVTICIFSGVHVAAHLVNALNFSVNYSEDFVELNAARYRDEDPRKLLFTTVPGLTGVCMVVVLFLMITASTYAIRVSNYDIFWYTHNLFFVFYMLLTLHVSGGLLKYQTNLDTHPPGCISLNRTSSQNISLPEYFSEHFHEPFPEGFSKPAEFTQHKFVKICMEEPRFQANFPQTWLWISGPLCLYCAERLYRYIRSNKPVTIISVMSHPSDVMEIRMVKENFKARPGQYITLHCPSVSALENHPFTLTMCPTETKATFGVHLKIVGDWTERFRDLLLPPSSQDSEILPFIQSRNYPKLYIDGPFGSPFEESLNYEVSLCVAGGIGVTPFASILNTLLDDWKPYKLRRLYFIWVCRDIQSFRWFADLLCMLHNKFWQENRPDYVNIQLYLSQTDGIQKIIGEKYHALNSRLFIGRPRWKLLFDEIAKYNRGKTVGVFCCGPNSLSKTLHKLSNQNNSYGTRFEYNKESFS
NADPH oxidase 2 (Homo sapiens), sequence (P04839 whole entry, looked up): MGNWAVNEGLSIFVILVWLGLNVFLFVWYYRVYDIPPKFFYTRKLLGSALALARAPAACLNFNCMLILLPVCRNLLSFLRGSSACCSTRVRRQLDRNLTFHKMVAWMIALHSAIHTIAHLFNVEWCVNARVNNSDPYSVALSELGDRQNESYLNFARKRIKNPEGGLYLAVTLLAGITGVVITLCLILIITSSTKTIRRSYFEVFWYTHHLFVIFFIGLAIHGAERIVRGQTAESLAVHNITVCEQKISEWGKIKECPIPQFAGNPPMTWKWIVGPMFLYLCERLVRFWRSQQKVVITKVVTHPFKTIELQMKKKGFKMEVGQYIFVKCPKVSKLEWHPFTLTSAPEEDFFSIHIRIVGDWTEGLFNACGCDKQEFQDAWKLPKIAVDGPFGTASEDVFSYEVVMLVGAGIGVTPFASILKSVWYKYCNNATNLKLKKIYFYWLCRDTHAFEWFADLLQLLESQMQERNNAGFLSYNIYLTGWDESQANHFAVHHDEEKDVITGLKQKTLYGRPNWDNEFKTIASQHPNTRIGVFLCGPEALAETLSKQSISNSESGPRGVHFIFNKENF
NADPH oxidase 5 (Homo sapiens), sequence (Q96PH1 whole entry, looked up): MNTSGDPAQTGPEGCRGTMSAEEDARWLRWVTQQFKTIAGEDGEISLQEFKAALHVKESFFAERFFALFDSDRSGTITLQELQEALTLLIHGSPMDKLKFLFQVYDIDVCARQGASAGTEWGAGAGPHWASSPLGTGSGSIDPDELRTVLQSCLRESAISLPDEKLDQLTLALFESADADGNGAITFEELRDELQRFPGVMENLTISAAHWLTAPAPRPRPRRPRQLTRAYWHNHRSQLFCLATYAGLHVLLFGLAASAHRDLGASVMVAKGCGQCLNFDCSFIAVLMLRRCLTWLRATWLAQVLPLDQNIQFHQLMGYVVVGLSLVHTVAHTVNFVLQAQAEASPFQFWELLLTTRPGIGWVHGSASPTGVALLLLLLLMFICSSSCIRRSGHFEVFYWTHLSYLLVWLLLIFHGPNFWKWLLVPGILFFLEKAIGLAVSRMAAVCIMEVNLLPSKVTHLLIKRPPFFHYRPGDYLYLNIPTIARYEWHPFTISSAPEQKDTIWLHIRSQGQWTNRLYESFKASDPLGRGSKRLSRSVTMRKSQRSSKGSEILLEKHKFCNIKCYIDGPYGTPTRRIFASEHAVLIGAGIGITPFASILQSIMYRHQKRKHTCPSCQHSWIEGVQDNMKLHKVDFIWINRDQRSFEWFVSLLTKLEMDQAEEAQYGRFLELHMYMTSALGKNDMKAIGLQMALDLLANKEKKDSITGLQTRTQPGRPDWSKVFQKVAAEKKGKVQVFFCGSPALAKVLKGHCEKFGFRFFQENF

Compound	z-score [1]	composite z-score [2]	z-score [3]	z-score [4]	z-score [5]	z-score [6]	z-score [7]	z-score [8]	z-score [9]	z-score [10]	z-score [11]	z-score [12]	z-score [13]	z-score [14]	z-score [15]	z-score [16]	z-score [17]	z-score [18]	z-score [19]	z-score [20]
O=C1OCC=C[C@H]2OC34C=CCN(Cn5nnc6ccccc65)C(=O)[C@H]3N(CCCCCCO)C(=O)[C@@H]4[C@@H]12 (stereo not given in full)	-0.169 (inactive)	0.32	1.99 (inactive)	0.89 (inactive)	1.15 (inactive)	0.648 (inactive)	-0.394	1.77 (inactive)	-0.17 (inactive)	2.24	-0.4	0.352	0.226	1.15	0.447	-0.688	-0.0324 (inactive)	-0.638	-0.467	-0.402 (inactive)
COCCOC(=O)N1C(=O)[C@@]2(c3cc(C#CC4=CCCCC4)ccc31)[C@H](c1ccc(O)cc1)N1[C@H](c3ccccc3)[C@H](c3ccccc3)OC(=O)[C@H]1[C@@H]2C(=O)Nc1nc2ccccc2s1	-0.567 (inactive)	0.571	2.09 (inactive)	1.76 (inactive)	0.599 (inactive)	1.81 (inactive)	-0.507	1.55 (inactive)	-0.0515 (inactive)	0.897	-0.0695	-0.898	0.0669	-1.01	-1.65	-2.79	-0.451 (inactive)	-0.941	-0.887	-0.304 (inactive)
O=C(O)[C@H]1C[C@H]2C(=O)N3CCC[C@H]3C(=O)N2[C@H]1c1cccc(OCCO)c1	0.71 (inactive)	-0.017	6.65 (inactive)	1.08 (inactive)	-1.69 (inactive)	0.619 (inactive)	0.557	-0.117 (inactive)	-0.0548 (inactive)	1.24	1.67	-0.156	0.601	0.792	-0.8	1.96	-0.652 (inactive)	-0.77	-0.568	1.04 (inactive)
CCOC(=O)C[C@H]1[C@H](OC(=O)c2ccccc2-c2ccccc2)[C@@H](NC(=O)CC(C)C)c2cc(OCCCO)ccc2N1C(=O)c1ccc2ccccc2n1	-0.518 (inactive)	-0.192	11.9 (active)	1.64 (inactive)	-0.0722 (inactive)	0.598 (inactive)	-0.577	-0.274 (inactive)	1.15 (inactive)	1.51	0.375	0.556	0.2	-1.32	-2.05	0.851	-0.0831 (inactive)	-0.537	0.32	-0.109 (inactive)
COC(=O)[C@@]1(Cc2ccccc2)[C@H]2c3cc(C(=O)N4CCCC4)n(C[C@H](O)CO)c3C[C@H]2CN1C(=O)c1ccccc1	-1.22 (inactive)	-0.165	0.975 (inactive)	0.192 (inactive)	0.218 (inactive)	0.592 (inactive)	-0.26	0.223 (inactive)	-0.303 (inactive)	-1.45	-1.11	-0.154	0.0709	0.37	0.302	0.438	-0.128 (inactive)	-0.0296	-0.3	-0.63 (inactive)
CCCc1cccc(=O)o1	-0.228 (inactive)	0.042	0.342 (inactive)	-0.831 (inactive)	-0.832 (inactive)	-1.23 (inactive)	0.274	0.685 (inactive)	-0.173 (inactive)	0.173	-0.996	0.369	-0.133	0.25	-0.316	-0.147	0.72 (inactive)	-0.417	-0.773	0.366 (inactive)
COCCOC(=O)N1C(=O)[C@@]2(c3cc(C#CCNC(N)=O)ccc31)[C@H](C(=O)N1CCCCCCC1)[C@H]1C(=O)O[C@H](c3ccccc3)[C@H](c3ccccc3)N1[C@@H]2c1ccc(O)cc1	-0.455 (inactive)	-0.0945	-0.0508 (inactive)	-0.164 (inactive)	-0.271 (inactive)	0.0404 (inactive)	0.0746	2.56 (inactive)	0.475 (inactive)	1.73	0.614	-0.369	-0.395	-0.787	0.337	-2.08	-0.379 (inactive)	-0.216	0.444	-0.171 (inactive)
[N-]=[N+]=NCc1ccccc1C[C@@]1(C(N)=O)N=C(c2ccc(OCCCO)cc2)O[C@@H]1c1ccccc1CN=[N+]=[N-]	0.315 (inactive)	0.315	26.2 (active)	10.1 (active)	1.31 (inactive)	1.38 (inactive)	-0.107	0.415 (inactive)	0.14 (inactive)	-1.66	0.703	-0.323	1.42	-1.25	-3.08	1.18	-0.301 (inactive)	-1.1	-0.422	-0.136 (inactive)
COCCOC(=O)N1C(=O)[C@@]2(c3cc(C#CC4(O)CCCCCC4)ccc31)[C@H](C(=O)N1CCCCCCC1)[C@H]1C(=O)O[C@H](c3ccccc3)[C@H](c3ccccc3)N1[C@@H]2c1ccc(OCCO)cc1	1.08 (inactive)	2.64	5.11 (inactive)	2.64 (inactive)	0.539 (inactive)	1.27 (inactive)	-0.108	0.738 (inactive)	0.507 (inactive)	1.36	0.364	1.85	0.783	-1.62	-2.6	-0.914	-2.37 (inactive)	-0.693	-0.756	1.08 (inactive)
